From PubChem BioAssay AID463173 (ICCB-Longwood Screening Facility, Harvard Medical School, 2010)
The whole screen tested about 52,000 compounds, of which about 1,700 (3.3%) were called active. Many of the other results were omitted from the sample, so actives are more common in it than they were. Unmarked numbers belong to inactive results. Cut-off read from the data, not from the text of the source: active = survival mostly below about 52% (no sharp cut-off); inactive = mostly above about 56%.

The compounds below were run on Wild type (assay: growth inhibition of S. aureus wild type versus tarO mutant, primary screen, teichoic acid synthesis inhibitors, RN4220, OD600 (AID 463173)). Settings: S. aureus RN4220 wild type/DeltatarO growth, OD600, 18 h, hits give low values, screened at 18.75 µg/mL (by protocol).

Compound	survival
CCc1ccc(OC(C)C(=O)Nc2c(C(=O)c3ccccc3)oc3ccccc23)cc1 (centres undefined)	13% (active)
Cc1ccc(/C=C/c2nc3ccccc3n2S(=O)(=O)c2ccc(Br)cc2)cc1	70%
COC(=O)c1ccccc1NC(=O)Cn1nc(C(F)(F)F)c2c1CCCC2	-5% (active)
Cc1cc(C)cc(OCC(=O)Nc2ccc(-c3nc4ccccc4s3)cc2)c1	88%
CCCc1cc(=O)[nH]c(Nc2ccc(O)cc2C)n1	110%
CC1=C(c2ccc(C)c(C)c2)S(=O)(=O)N=C1N1CCC(C(=O)NCCc2ccc(Cl)cc2)CC1	132%
COc1ccc(-n2cc(C(=O)N(C)c3cc(C)ccc3OC)c3ccccc3c2=O)cc1	114%
Cc1nnc(N(Cc2ccco2)C(=O)c2cccc(C#N)c2)s1	108%
COc1ccc(C(CC(=O)Nc2cc(OC)c(OC)c(OC)c2)N2Cc3ccccc3C2=O)cc1 (centres undefined)	65%
COc1ccccc1Cn1cc(C(=O)c2ccc(C)cc2)c(=O)c2cc(C)ccc21	121%
COC(=O)c1cc(S(=O)(=O)N2CCN(c3cc(Cl)ccc3C)CC2)c[nH]1	8% (active)
Cc1ccc(CNC(=O)Cc2c(C(=O)O)c(C)cn2C)cc1	85%
CN(C)c1ccc(/C=C/c2nc(-c3ccccc3O)n(-c3ccccc3)n2)cc1	46%
CCOC(=O)c1scc(-c2ccc(C)cc2)c1S(=O)(=O)Nc1ccc(OC)c(Cl)c1	90%
Cc1cccn2c(Nc3ccccc3)c(-c3ccc(N4CCOCC4)cc3)nc12	125%
Cc1ccc(-c2nc(S(=O)(=O)c3ccc(C)cc3)c(N3CCN(c4ccccc4)CC3)o2)cc1	104%
CC1(c2ccc(Cl)cc2)CC(C)(C)N(C(=O)c2ccccc2)c2ccccc21 (centres undefined)	-11% (active)
COCCn1c(Cc2ccccc2)nnc1SCC(=O)N(C)C	100%
Cc1cc(-n2c(C)nc3ccccc3c2=O)ccc1NC(=O)C(F)(F)F	69%
O=C(CC1N=C2c3ccccc3N=C(SCC(=O)Nc3ccccc3F)N2C1=O)NCc1cccs1 (centres undefined)	73%

Compound	survival
Cc1c(Cl)cccc1NC(=O)Nc1nnc(N(C)C2CCCCC2)s1	111%
Cc1ccc2c(c1)cc1c(=O)n(Cc3ccc(Cl)cc3)nc(C)n12	97%
CCOC(=O)CSc1nc2ccc(NC(=O)c3cccc(F)c3)cc2s1	87%
COc1ccc(NC(=O)c2c(NCc3cccc(OC)c3)sc3c2CCC3)cc1	65%
CCOc1ccc(-c2c(C)nn3c(C)c(C(=O)NCc4ccc(Cl)cc4)cnc23)cc1OCC	123%
CCOC(=O)c1c(NC(=O)C(C)Oc2ccc(Cl)c(C)c2)sc2c1CCCC2 (centres undefined)	50%
CCOc1ccc(NC(=O)CSc2ncc3c(n2)-c2cc(Cl)ccc2N(C)S3(=O)=O)cc1	-3% (active)
O=C(CSc1nnc(-c2ccccc2F)o1)Nc1cccc(C(F)(F)F)c1	60%
CC(C)COc1ccc(Nc2ncnc3ccc(Br)cc23)cc1	79%
CCOc1ccc(NC(=O)CSc2nc(-c3cccs3)cc(C(F)(F)F)c2C#N)cc1	66%
Cc1cc(C)cc(NC(=O)C2CCN(S(=O)(=O)c3cccc(-c4noc(C)n4)c3)CC2)c1	-6% (active)
CCOc1ccc(NC(=O)N(Cc2cn(CC)c3ccccc23)C2CCCCCC2)cc1	0% (active)
CN(C(=O)Nc1cn(C)c(=O)c2ccccc12)c1ccccc1	-6% (active)
COc1ccc(-c2cccc(NS(=O)(=O)c3cc(C(F)(F)F)ccc3Cl)c2)nn1	59%
CSc1nc(Nc2cccc(C)c2)c(C#N)c(-c2ccccc2)n1	104%
CCc1cccc(-n2nnc(-c3nsc(NC(=O)c4cccs4)n3)c2C)c1	-6% (active)
CCCCNc1nc2c(c(=O)n(Cc3ccc(Cl)cc3)c(=O)n2C)n1C	70%
Cc1ccc(NC(=O)CCc2c(C)nn(-c3ccc(N4CCCCC4)nn3)c2C)cc1F	146%
COC(=O)c1sc(NC(=O)/C=C/c2ccc(OC)c(OC)c2)c(C(=O)OC)c1C	55%
CC(=O)Nc1c(C)nn(-c2ccccc2)c1N1CCC(C(=O)NCc2cccc(Cl)c2)CC1	71%

Compound	survival
COc1ccc(-c2nnc(SCC(=O)NCCC(C)C)nc2-c2ccc(OC)c(OC)c2)cc1OC	71%
Cc1ccc(CCNC(=O)c2ccc(CSCc3ccccc3Cl)o2)cc1	72%
Cc1ccc(Cn2c(C(=O)O)c(CNC3CCCCCC3)c3ccc(C)cc32)cc1	74%
Cc1nnc(NC(=O)CSc2nccn2Cc2ccc(F)cc2)s1	-2% (active)
Cc1cccc(-n2c(SCC(=O)Nc3ccc(C)c(C)c3)nc3n[nH]c(C)c3c2=N)c1	76%
O=C(Nc1ccc2oc(=O)ccc2c1)c1cccc(F)c1	106%
Cc1ccc(-c2c(C(=O)NCc3ccc(F)cc3)oc(=O)c3ccccc23)cc1	76%
CC(=O)Nc1ccc(OCC(O)CN2CCN(c3ccc(C)c(Cl)c3)CC2)cc1 (centres undefined)	98%
Cc1ccccc1CS(=O)(=O)Cc1ccc(C(=O)NCCc2ccc(Cl)cc2)o1	88%
Cc1ccc(NC(=O)CSc2nc3n[nH]c(C)c3c(=N)n2-c2cccc(C)c2)cc1	-6% (active)
Cc1cc(C)cc(N2C(=O)N(Cc3cc(=O)n4ccccc4n3)c3ccccc3S2(=O)=O)c1	127%
CS(=O)(=O)Nc1ccc2c(c1)OCO2	94%
CCCn1c(=O)c2sccc2n2c(CCCC(=O)NCCOC)nnc12	97%
COc1ccccc1C(=O)Nc1c(C(=O)N2CCN(c3ccc(F)cc3)CC2)oc2ccccc12	-2% (active)
O=S(=O)(c1ccc(Cl)cc1)c1nc(-c2cccs2)oc1N1CCCCC1	45%
COc1cc2ncc3c(-c4ccccc4)nn(CC(=O)NC4CCCCC4)c3c2cc1OC	79%
CC(C)(C)NC(=O)c1ccc2nc(CCc3ccccc3)oc2c1	65%
CCC(=O)Nc1ccc(C(=O)CSc2nnc(-c3ccc(O)cc3)n2CC2CCCO2)cc1 (centres undefined)	103%
COC(=O)C(C)n1cnc2sc3c(c2c1=O)CCCC3 (centres undefined)	102%
